{
  "source": "the supplement of paper PMC13380429",
  "note": "A number with no mark means an inactive call.",
  "data": [
    {"test_system": "Vero E6 infected with SARS-CoV-2", "experiment": "inhibition of SARS-CoV-2 cytopathic effect; higher = more antiviral protection, active = above 15", "conditions": "1 nM; 48 h", "units": {"inhibition of SARS-CoV-2 cytopathic effect": "%"}, "values": [
      {"smiles": "O=C(O)Cc1cccc2c(=O)cc(-c3ccccc3)oc12", "note": "[mitoflaxone]", "inhibition of SARS-CoV-2 cytopathic effect": 1.27},
      {"smiles": "Cc1c(N)cccc1Cn1ccc(OCCc2cccs2)cc1=O", "inhibition of SARS-CoV-2 cytopathic effect": -0.22},
      {"smiles": "COc1cc(OCc2cccc(-c3ccccc3)c2C)cc(OC)c1CN1CCCC[C@H]1C(=O)O", "note": "[PD1-PDL-inhibitor-1]", "inhibition of SARS-CoV-2 cytopathic effect": -2.92},
      {"smiles": "Cc1ccsc1/C=C/C1=NCCCN1C", "note": "[morantel]", "inhibition of SARS-CoV-2 cytopathic effect": -0.99},
      {"smiles": "CC[C@@H]1C(=O)N(C)c2cnc(Nc3ccc(C(=O)N[C@H]4CC[C@H](N5CCN(CC6CC6)CC5)CC4)cc3OC)nc2N1C(C)C", "note": "[volasertib]", "inhibition of SARS-CoV-2 cytopathic effect": 4.01},
      {"smiles": "COC(=O)[C@@H](N)CCCNC(=N)N[N+](=O)[O-]", "inhibition of SARS-CoV-2 cytopathic effect": 0.94}
    ]},
    {"test_system": "Vero E6 infected with SARS-CoV-2", "experiment": "inhibition of SARS-CoV-2 cytopathic effect; higher = more antiviral protection, active = above 15", "conditions": "8.33 nM; 48 h", "units": {"inhibition of SARS-CoV-2 cytopathic effect": "%"}, "values": [
      {"smiles": "CCC(=O)O[C@@H]1CC(=O)O[C@H](C)C/C=C/C=C/[C@H](OC(C)=O)[C@H](C)C[C@H](CC=O)[C@H](O[C@@H]2O[C@H](C)[C@@H](O[C@H]3C[C@@](C)(OC(C)=O)[C@@H](OC(=O)CC)[C@H](C)O3)[C@H](N(C)C)[C@H]2O)[C@H]1OC", "note": "[miocamycin]", "inhibition of SARS-CoV-2 cytopathic effect": 1.39},
      {"smiles": "Cc1ccsc1C(=CCCN1CCC[C@@H](C(=O)O)C1)c1sccc1C", "note": "[tiagabine]", "inhibition of SARS-CoV-2 cytopathic effect": 1.98},
      {"smiles": "Clc1ccccc1C(c1ccccc1)(c1ccccc1)n1cccn1", "inhibition of SARS-CoV-2 cytopathic effect": 1.8},
      {"smiles": "CCCCN1CCC(CNC(=O)c2c3n(c4ccccc24)CCCO3)CC1", "note": "[piboserod]", "inhibition of SARS-CoV-2 cytopathic effect": 1.75},
      {"smiles": "Cn1cc(C2=C(c3cn(CCCSC(=N)N)c4ccccc34)C(=O)NC2=O)c2ccccc21", "note": "[bisindolylmaleimide-IX]", "inhibition of SARS-CoV-2 cytopathic effect": -0.79}
    ]}
  ]
}
